# Test results published in PubChem BioAssay.
# Where “and” joins values, the source holds several entries; their conditions need not be identical. Identical values can stand only once. Calls of active or inactive are those of the source.
# How the values were obtained:
# [1] = binders of probe aFSTL3 on microarray, primary screen, stem cell growth factor project, biochemical, small-molecule microarray, fluorescence 635/667 (AID 1064); details: higher = more signal;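 note: measures binding of the biotinylated anti-FSTL3 antibody to printed compounds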
# [2] = binders from COS7 lysate, DM2A8 probe, primary screen, torsin A project, cell lysate, small-molecule microarray, fluorescence 635/667 (AID 1065); details: higher = more signal, COS7 lysate expressing mutant human TOR1A
# [3] = binders of probe aFGF2 on microarray, primary screen, stem cell growth factor project, biochemical, small-molecule microarray, fluorescence 635/667 (AID 1067); details: higher = more signal;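 note: measures binding of biotinylated aFGF2 protein to printed compounds on slides; z-score merges feature fluorescence and signal-to-noise across triplicate slides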
# [4] = binders of probe aFGF10 on microarray, primary screen, stem cell growth factor project, biochemical, small-molecule microarray, fluorescence 635/667 (AID 1071); details: higher = more signal;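 note: score merges 667 nm spot intensity and signal to noise from triplicate slides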
# [5] = biological target: Neurogenic locus notch homolog protein 2 (Homo sapiens) (UniProt Q04721); experiment: Notch2 binders on small-molecule microarrays, primary screen, biochemical, small-molecule microarray, 635 nm fluorescence, stem cell growth factors (AID 1073); details: Notch2 binding, higher = more signal
# Chain of Neurogenic locus notch homolog protein 2 (Homo sapiens) (Q04721 whole entry, looked up, canonical isoform): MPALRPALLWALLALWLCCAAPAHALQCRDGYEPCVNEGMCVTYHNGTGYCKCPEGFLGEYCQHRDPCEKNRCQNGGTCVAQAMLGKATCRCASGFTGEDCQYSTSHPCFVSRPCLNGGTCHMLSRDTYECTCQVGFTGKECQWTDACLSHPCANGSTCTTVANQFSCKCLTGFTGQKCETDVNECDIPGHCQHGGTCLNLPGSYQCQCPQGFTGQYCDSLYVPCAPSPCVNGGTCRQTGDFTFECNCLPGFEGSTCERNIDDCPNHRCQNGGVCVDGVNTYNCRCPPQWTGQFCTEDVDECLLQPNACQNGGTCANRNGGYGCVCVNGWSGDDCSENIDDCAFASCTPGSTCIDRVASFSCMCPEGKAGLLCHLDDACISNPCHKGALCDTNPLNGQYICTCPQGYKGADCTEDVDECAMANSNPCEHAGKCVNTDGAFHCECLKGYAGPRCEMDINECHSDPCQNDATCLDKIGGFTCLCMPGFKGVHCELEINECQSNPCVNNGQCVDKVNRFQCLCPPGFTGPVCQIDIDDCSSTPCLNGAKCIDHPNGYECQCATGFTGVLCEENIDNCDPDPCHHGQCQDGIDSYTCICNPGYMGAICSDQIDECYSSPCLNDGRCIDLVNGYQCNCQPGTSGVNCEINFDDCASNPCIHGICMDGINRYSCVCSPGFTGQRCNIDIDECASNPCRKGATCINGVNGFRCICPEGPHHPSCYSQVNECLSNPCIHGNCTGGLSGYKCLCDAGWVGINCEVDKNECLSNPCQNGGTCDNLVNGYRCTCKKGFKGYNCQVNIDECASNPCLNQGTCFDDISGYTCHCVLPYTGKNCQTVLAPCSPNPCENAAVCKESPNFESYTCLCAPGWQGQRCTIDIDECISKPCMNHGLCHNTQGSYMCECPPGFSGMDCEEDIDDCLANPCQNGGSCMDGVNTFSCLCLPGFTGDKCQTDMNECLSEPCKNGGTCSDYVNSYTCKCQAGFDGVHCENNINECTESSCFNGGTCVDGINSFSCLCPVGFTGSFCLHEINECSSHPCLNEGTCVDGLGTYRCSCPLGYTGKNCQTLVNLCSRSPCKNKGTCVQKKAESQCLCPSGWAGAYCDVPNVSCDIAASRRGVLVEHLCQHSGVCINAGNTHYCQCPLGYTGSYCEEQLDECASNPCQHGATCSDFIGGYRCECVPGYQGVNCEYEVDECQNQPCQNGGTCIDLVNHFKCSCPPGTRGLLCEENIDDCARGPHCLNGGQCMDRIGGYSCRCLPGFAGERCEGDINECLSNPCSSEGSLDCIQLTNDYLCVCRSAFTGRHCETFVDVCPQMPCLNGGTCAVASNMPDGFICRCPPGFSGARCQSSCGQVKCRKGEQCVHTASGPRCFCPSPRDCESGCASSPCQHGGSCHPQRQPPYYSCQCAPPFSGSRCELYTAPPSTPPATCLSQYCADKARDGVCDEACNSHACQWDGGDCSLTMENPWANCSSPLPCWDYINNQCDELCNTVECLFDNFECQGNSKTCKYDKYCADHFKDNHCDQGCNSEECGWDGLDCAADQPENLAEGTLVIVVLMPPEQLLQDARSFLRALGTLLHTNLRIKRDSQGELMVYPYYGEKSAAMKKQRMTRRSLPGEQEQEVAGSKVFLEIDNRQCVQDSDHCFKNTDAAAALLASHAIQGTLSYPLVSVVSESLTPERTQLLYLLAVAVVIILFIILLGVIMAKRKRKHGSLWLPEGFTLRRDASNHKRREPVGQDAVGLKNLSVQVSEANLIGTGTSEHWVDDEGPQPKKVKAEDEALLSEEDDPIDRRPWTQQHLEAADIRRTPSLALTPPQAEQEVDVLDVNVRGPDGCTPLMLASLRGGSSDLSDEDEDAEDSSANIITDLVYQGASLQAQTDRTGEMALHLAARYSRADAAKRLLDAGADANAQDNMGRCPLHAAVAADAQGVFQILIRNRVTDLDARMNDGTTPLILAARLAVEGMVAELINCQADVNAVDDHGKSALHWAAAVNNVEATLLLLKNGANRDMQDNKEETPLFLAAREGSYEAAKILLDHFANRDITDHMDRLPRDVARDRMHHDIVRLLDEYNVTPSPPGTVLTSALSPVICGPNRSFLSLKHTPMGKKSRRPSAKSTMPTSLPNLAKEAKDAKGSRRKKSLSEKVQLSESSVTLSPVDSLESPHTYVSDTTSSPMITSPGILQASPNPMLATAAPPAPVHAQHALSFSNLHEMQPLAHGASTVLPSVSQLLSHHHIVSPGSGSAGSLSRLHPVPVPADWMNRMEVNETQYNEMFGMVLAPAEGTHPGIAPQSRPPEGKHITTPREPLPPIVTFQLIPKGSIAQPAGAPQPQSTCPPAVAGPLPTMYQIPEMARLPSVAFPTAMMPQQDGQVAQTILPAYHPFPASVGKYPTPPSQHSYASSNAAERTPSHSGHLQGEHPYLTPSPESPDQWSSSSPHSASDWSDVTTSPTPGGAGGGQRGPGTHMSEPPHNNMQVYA
# [6] = biological target: Pro-neuregulin-1, membrane-bound isoform (Homo sapiens) (UniProt Q02297); experiment: NRG1 binders on small-molecule microarrays, primary screen, psychiatric disease protein project, biochemical, small-molecule microarray, fluorescence 635/667 (AID 1075); details: NRG1 binding, 635 nm fluorescence, higher = more signal;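 note: score combines 667 nm spot fluorescence with signal to noise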
# Chain of Pro-neuregulin-1, membrane-bound isoform (Homo sapiens) (Q02297 whole entry, looked up, the tested form may be a part, canonical isoform): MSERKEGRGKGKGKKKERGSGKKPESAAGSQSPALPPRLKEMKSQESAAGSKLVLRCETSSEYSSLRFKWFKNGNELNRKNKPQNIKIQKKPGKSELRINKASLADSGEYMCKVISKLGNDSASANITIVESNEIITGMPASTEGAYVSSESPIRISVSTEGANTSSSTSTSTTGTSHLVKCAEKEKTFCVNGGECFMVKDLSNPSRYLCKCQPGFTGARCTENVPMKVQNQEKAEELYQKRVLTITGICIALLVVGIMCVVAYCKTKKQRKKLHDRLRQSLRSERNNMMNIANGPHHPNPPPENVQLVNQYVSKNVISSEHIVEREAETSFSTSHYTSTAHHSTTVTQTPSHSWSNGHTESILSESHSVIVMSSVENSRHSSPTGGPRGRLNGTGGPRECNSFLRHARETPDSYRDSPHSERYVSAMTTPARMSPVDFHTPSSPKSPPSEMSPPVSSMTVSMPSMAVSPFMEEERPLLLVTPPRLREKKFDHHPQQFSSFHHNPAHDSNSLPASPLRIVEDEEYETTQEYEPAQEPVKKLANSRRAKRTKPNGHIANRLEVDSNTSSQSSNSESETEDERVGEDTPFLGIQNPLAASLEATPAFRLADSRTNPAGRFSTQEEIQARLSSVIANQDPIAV
# [7] = system: Neuregulin-1 EGF-like domain; experiment: binders of neuregulin-1 EGF-like domain, primary screen, biochemical, small-molecule microarray, 635 nm fluorescence (AID 1081); details: small-molecule microarray binding, higher = more signal;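 note: binding of the protein to compounds printed on small-molecule microarray slides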
# [8] = FRG1 promoter luciferase signal modulators, primary screen, FRG1 inhibition for FSHD, cell-based, C2C12 myotubes, firefly/Renilla luciferase, luminescence (AID 1084); details: higher = more signal, called active from +8 up or from −8 down
# [9] = binders of probe aFST on microarray, primary screen, stem cell growth factor project, biochemical, small-molecule microarray, fluorescence 635/667 (AID 1086); details: higher = more signal;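 note: score merges 667 nm fluorescence with signal-to-noise of each printed compound spot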
# [10] = binders of probe aHhip on microarray, primary screen, stem cell growth factor project, biochemical, small-molecule microarray, fluorescence 635/667 (AID 1087); details: higher = more signal;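 note: score merges spot fluorescence at 667nm with spot signal to noise ratio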
SMILES,composite z-score [1],composite z-score [2],composite z-score [3],composite z-score [4],composite z-score [5],composite z-score [6],composite z-score [7],z-score [8],composite z-score [9],composite z-score [10]
COC(=O)CC=C[C@@H](C)[C@@H](CO)NS(=O)(=O)c1ccc(C)cc1,-0.659 and -0.717,0.406 and 0.605,-0.108 and -0.0656,0.242 and 0.526,0.157 and 0.444,-0.386 and -0.0111,0.081 and 0.253,0.862 (inactive) and -1.81 (inactive),0.544 and 0.35,-0.147 and 0.0505
COc1ccc(O[C@H]2C=C[C@@H](c3ccccc3)O[C@@H]2COC(=O)CCC(C)=NO[C@H](C)c2cn([C@H](CO)Cc3ccccc3)nn2)cc1,-0.647 and -0.694,0.535 and 0.365,-0.0682 and -0.171,0.241 and 0.038,0.203 and 0.35,0.338 and 0.692,-0.0177 and 0.384,1.61 (inactive) and 1.46 (inactive),0.0869 and -0.364,-0.0196 and 0.201
CC(C)=NO[C@@H](C)c1cc(-c2c(C)cc(C)cc2C)no1,1.18,-0.146,-0.135,0.0794,-0.243,-0.0227,-0.304,0.122 (inactive),-0.163,0.0854
C[C@@]1([C@@H](NC(=O)Cc2ccccc2)c2ccc(-c3ccccc3)cc2)C[C@H]1C1CCCCC1,1.12 and 2.03 and -0.0771,0.528 and 0.149 and 0.36,0.611 and 0.674 and -0.218,0.602 and 0.59 and 0.392,0.866 and 0.815 and 0.536,1.41 and 0.96 and 0.841,0.911 and 0.56 and 0.909,-1.2 (inactive) and -0.806 (inactive) and 1.29 (inactive),0.57 and 2.41 and 1.59,0.319 and 2.76 and -0.609
CC(CO)N1C(=O)[C@@H]2C3C(=O)OCCC=C[C@H]3OC23C=CCN(c2ccc4ccccc4c2)C(=O)[C@@H]13 (stereo not given in full),0.265 and -1.11,-1.36 and -0.483,-0.0689 and -0.36,-0.282 and -0.642,-0.704 and -1.04,0.0944 and 1.21,0.713 and 1.19,0.544 (inactive) and 1.81 (inactive),-0.0414 and 0.226,-0.388 and -0.937
C=CCN(CCCC)C(=O)C1N(c2ccc(CCO)cc2)C(=O)C2C(C(=O)O)C3C=CC21O3 (stereo not given),0.508 and 1.27,-1.1 and -1.66,-0.156 and -0.061,-0.883 and 0.807,-1.32 and -0.91,-1.32 and -0.402,-0.493 and 0.201,-0.267 (inactive) and 1.68 (inactive),-0.951 and -1.03,-0.48 and -0.137
CCN1C(=O)[C@H]2[C@H]3[C@H](O)[C@H](O)CC(=NOC[C@@H](O)COCc4ccco4)[C@@H]3CC[C@H]2C1=O,-0.841 and -0.446,2.37 and 0.0438,-0.235 and -0.132,-0.507 and 0.352,-0.413 and -0.498,-0.538 and -0.26,0.837 and 1.12,0.235 (inactive) and 0.417 (inactive),-0.104 and -0.45,-0.0645 and 0.154
CO[C@H]1COC(=O)CC=C[C@H](C)[C@H](OC)COC(=O)[C@@H](C)COC(=O)CC=C[C@@H]1C,-0.62 and -0.66,0.767 and 1.26,-0.14 and -0.143,-0.0016 and 0.149,-0.178 and 0.182,-0.73 and -0.518,-0.104 and 0.0825,-0.407 (inactive) and -1.3 (inactive),-0.0446 and -0.0435,-0.261 and -0.0645
CC(C)=NOCc1ccc(-c2cn([C@@H]3COC[C@H]3O)nn2)cc1,-0.401,0.032,-0.0268,0.543,0.31,-0.766,0.718,0.0937 (inactive),0.169,0.0722
CO[C@@H]1C=CCC(=O)N2CCC[C@H]2C(=O)OC[C@H](C)C(=O)OC[C@H]1C,-0.368,1.3,-0.0676,0.0525,-0.244,-0.226,1.07,0.0531 (inactive),0.191,0.501
CC(CO)N1C(=O)[C@@H]2C3C(=O)OCCC=C[C@H]3OC23C=CCN(CCN2CCOCC2)C(=O)[C@@H]13 (stereo not given in full),-0.316 and 0.246,-1.28 and 0.759,-0.166 and -0.085,-0.376 and -0.591,-0.0931 and 0.0406,-0.256 and 1.91,0.678 and 0.666,0.12 (inactive) and 0.497 (inactive),0.106 and 0.0417,-0.399 and -0.119
Cc1ccc(S(=O)(=O)N[C@H]2COC(=O)[C@@H](Cc3ccccc3)NC(=O)[C@@H](C)COC(=O)CC=C[C@@H]2C)cc1,-0.547 and -0.267,0.811 and 0.656,-0.177 and -0.145,0.0514 and 0.209,-0.311 and 0.0627,-0.355 and -0.215,-0.721 and 0.219,1.23 (inactive) and 1.04 (inactive),-0.169 and -0.0364,-0.429 and -0.0994
CO[C@H]1COC(=O)[C@H](C)NC(=O)CC=C[C@@H](C)[C@H](OC)COC(=O)CC=C[C@@H]1C,-0.748,2.16,-0.125,-0.0919,-0.362,-0.745,0.0232,-0.628 (inactive),-0.0994,0.201
COC(=O)c1c2oc(c1C(=O)OC)C(=O)N[C@@H](Cc1ccccc1)Cn1cc(nn1)C1(CCCCC1)NC(=O)N[C@H](CO)CC2,0.345 and -0.428,-0.946 and -0.603,-0.0558 and -0.0752,0.866 and 0.262,0.395 and 0.428,1.23 and 0.0012,1.31 and 0.747,-0.818 (inactive) and -1 (inactive),0.247 and 0.182,-0.0346 and -0.13
COC(=O)C1=C(C)N(Cc2ccccc2)C2=C(C(C)=O)C[C@@](O)(C(=O)OC)C(=O)N2[C@@H]1c1ccccc1,-0.335 and -0.244,1.12 and -0.0954,-0.0005 and -0.118,0.889 and 0.0839,1.43 and 1.26,-0.119 and -0.159,1.05 and 0.439,-0.486 (inactive) and -0.75 (inactive),0.235 and 0.385,-0.0994 and 0.21
CON(C)C(=O)c1nnc2c3ccccc3n(S(=O)(=O)c3ccc(C)cc3)c2n1,-0.492 and -0.386,0.216 and 0.226,-0.208 and 0.0937,0.455 and 0.814,0.81 and 0.675,1.08 and 0.789,0.804 and 1.19,161 (active) and 193 (active),-0.458 and 0.184,0.12 and 0.28
CCOC(=O)C[C@H]1[C@H](OC(=O)c2ccccc2-c2ccccc2)[C@@H](NC(=O)Cc2ccc(OC)cc2)c2cc(OCCCO)ccc2N1C(=O)Cc1ccc(OC)cc1,0.169 and 0.18,0.22 and 0.0916,0.0811 and -0.0737,0.473 and -0.0644,-0.386 and -0.0483,0.621 and -0.428,0.927 and -0.835,-0.848 (inactive) and -0.382 (inactive),0.492 and 0.0474,-0.0994 and -0.199
C=CCN(C(=O)C(c1cccs1)N(CCOCCO)C(=O)/C=C\C(=O)O)C(C)(C)C (stereo not given),0.982 and 1.01,-0.718 and -0.131,-0.228 and -0.192,-0.708 and -0.376,-1.28 and -1.44,-0.395 and -0.988,0.484 and 0.745,-0.0773 (inactive) and -0.143 (inactive),-0.78 and -1.06,-0.277 and -0.169
CC(CO)N1C(=O)[C@@H]2C3C(=O)OCCC=C[C@H]3OC23C=CCN(C(C)(C)C)C(=O)[C@@H]13 (stereo not given in full),0.589 and 0.169,-0.848 and -0.0168,-0.158 and -0.0296,-0.884 and 0.546,-1.01 and 0.13,-0.551 and 0.91,0.369 and 1.41,0.714 (inactive) and 0.355 (inactive),-0.547 and -0.0366,-0.134 and 0.0749
C=C[C@@H](C)[C@H](O)c1ccc(O)c2ccccc12,-0.0835 and 0.0226,0.0628 and -0.136,-0.182 and -0.24,-0.455 and -0.788,-0.889 and -2.07,-0.0351 and -0.653,-0.728 and -0.279,-0.431 (inactive) and 0.2 (inactive),-0.938 and -1.14,0.0373 and -0.261
COC(=O)C1=C(C)N(Cc2ccccc2)[C@]23O[C@](C(=O)OC)(C(=O)N2[C@@H]1c1ccccc1)[C@H]1C(=O)N(c2ccccc2)C(=O)[C@H]13,-0.387 and -0.343,0.446 and 0.277,-0.0747 and 0.41,-0.116 and 0.883,1.18 and 0.445,0.288 and 0.212,1.07 and 1.09,-0.507 (inactive) and -0.154 (inactive),0.0931 and 0.64,0.192 and -0.0672
COC(=O)[C@@]1(Cc2ccc(F)cc2)[C@H]2c3cc(C(=O)N4CCCC4)n(Cc4c(CO)[nH]cc(C)c4=O)c3C[C@H]2CN1C(=O)c1ccccc1,1.8 and 0.692,-0.101 and -1.02,0.775 and -0.0485,1.22 and 0.774,1.43 and 1.42,1.92 and 1.21,1.31 and 1.1,1.78 (inactive) and -0.112 (inactive),1.54 and 0.659,1.42 and 0.314
C[C@@H]1CN2[C@@H](CC[C@@H](C)[C@@H]2c2ccc(Br)cc2)C(=O)O1,-0.267 and -0.0033,-0.0199 and 0.174,-0.116 and -0.0583,0.215 and 0.604,0.275 and 0.18,-0.368 and 0.158,-0.704 and -0.829,-0.735 (inactive) and -1.38 (inactive),-0.145 and 0.0701,-0.0994 and -0.274
COC(=O)C1=C(C)N(Cc2ccccc2)C2=C3C(=O)N(C)C(=O)[C@@H]3[C@@](O)(C(=O)OC)C(=O)N2[C@@H]1c1ccccc1,-0.0472 and -0.448,0.131 and 0.375,-0.0301 and -0.0158,0.721 and 0.128,0.356 and 0.415,-0.239 and -0.0154,-0.322 and -0.0698,0.121 (inactive) and -0.811 (inactive),0.224 and -0.114,0.251 and -0.0645
C=CCN(C(=O)C(c1cccs1)N(C(=O)/C=C\C(=O)O)C(C)(C)CO)C(C)(C)C (stereo not given),-0.0667 and 0.0338,-0.543 and -0.24,0.0929 and -0.126,-0.433 and -0.781,-1.07 and -0.925,1.32 and 1.05,1.27 and 1.24,-1.03 (inactive) and -1.13 (inactive),-0.114 and -0.867,-0.0994 and -0.385
CO[C@@H]1COC(=O)CC=C[C@H](C)COC(=O)[C@H](C)NC(=O)CC=C[C@H]1C,-0.563,1.75,-0.203,0.126,0.269,-0.557,-0.139,-0.87 (inactive),-0.118,0.0505
COC(=O)C1=C(C)N(Cc2ccccc2)[C@]23O[C@](C(=O)OC)(C(=O)N2[C@@H]1c1ccccc1)[C@H]1C(=O)N(C)C(=O)[C@H]13,-0.342 and -0.556,0.117 and 0.134,-0.137 and -0.0212,0.566 and 0.842,0.585 and 0.405,1.14 and -0.0494,1.17 and 0.892,-0.564 (inactive) and 0.0169 (inactive),0.271 and 0.2,0.0439 and -0.121
C[C@@H]1CC[C@H]2C(=O)O[C@H](CN=[N+]=[N-])CN2[C@H]1c1ccc(Br)cc1,-0.0927 and -0.0564,0.622 and 0.269,-0.158 and -0.187,-0.12 and -0.336,-0.321 and -0.635,-0.198 and 0.292,-0.238 and -0.279,-0.492 (inactive) and -0.161 (inactive),0.3 and -0.405,-0.0657 and -0.0618
